Results filed as inconclusive are left out. Active and inactive are the calls of the source. Unless noted, calls come from the whole dose curve; as a rule, active = well fitted curve in the direction sought with a large enough effect in the repeat runs; inconclusive = weak or mixed curves; inactive = no such curve, though single readings can be large; an effect the other way counts as inactive or inconclusive.

Potency data for eleven molecules are collected here from PubChem BioAssay (Tox21).

Experiment [1] addresses Aryl hydrocarbon receptor (Homo sapiens) (UniProt P35869). Put plainly: qHTS assay to identify small molecule that activate the aryl hydrocarbon receptor (AhR) signaling pathway (AID 743085).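 For activation: HG2L7.5c1 human HepG2 liver cells with stably integrated DRE-driven firefly reporter; series mostly up to about 70 µM.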 Note: nearly all actives have a fitted effect of over 15% in size. Note: potency is the fitted concentration of half-maximal effect. In short, it runs like this:
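Measured in HG2L7.5c1 cells: CellTiter-Fluor signal (30 min incubation, 37C) for viability, then luciferase luminescence (30 min, room temperature). Compound contact time was 24 h at 37C, following a 5 h pre-incubation.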

Experiment [2] can be described thus: qHTS assay to identify small molecule that activate the aryl hydrocarbon receptor (AhR) signaling pathway - cell viability counter screen (AID 743086). Note: nearly all actives have a fitted effect of over 45% in size. Note: potency is the fitted concentration of half-maximal effect. The method in brief: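 HepG2-AhR-luc (HG2L7.5c1) cells, 4000/well, were preincubated 5 h at 37C, exposed to compound in qHTS format for 24 hr at 37C, then given CellTiter-Fluor for 30 min; viability was read as fluorescence in the reporter wells.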

Experiment [3] in a line: qHTS assay for small molecule agonists of the antioxidant response element (ARE) signaling pathway - cell viability counter screen (AID 743203; calls by dose curve; note: nearly all actives have a fitted effect of over 55% in size; note: potency is the fitted concentration of half-maximal effect). In short, it runs like this: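 Cells (ARE-bla HepG2, 2,000/well) receive DMSO-dissolved compounds after a 5 hrs rest. Plates incubate 16 hrs at 37C/5% CO2. CellTiter-Glo luminescence is then recorded after 30 min at room temperature.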

The nature of experiment [4]: qHTS assay for small molecule activators of the heat shock response signaling pathway (AID 743210; active = well fitted activation curve with a large enough effect in the signal ratio in the repeat runs, with a control signal flat, not every such curve was filed as active; the % refers to the signal ratio; note: series mostly up to about 63 µM). The method in brief: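 Reporter gene assay: HeLa cells stably bearing an HSE-bla construct, compound treatment 5 h at 37 C, LiveBLAzer substrate 2.5 h at RT, fluorescence intensity.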
Experiment [5] is described as follows: qHTS assay to identify small molecule agonists of the peroxisome proliferator-activated receptor delta (PPARd) signaling pathway - cell viability counter screen (AID 743211). Note: nearly all actives have a fitted effect of over 55% in size. Note: potency is the fitted concentration of half-maximal effect. The method in brief: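 Following 5 h plating at 37 C and 5% CO2, PPARd UAS-bla HEK293H cells took up test compounds for 17 h. Viability was quantified by luminescence 30 min after CellTiter-Glo addition at room temperature.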

For experiment [6], the target named is Peroxisome proliferator-activated receptor delta (Homo sapiens) (UniProt Q03181). Kind of experiment: qHTS assay to identify small molecule agonists of the peroxisome proliferator-activated receptor delta (PPARd) signaling pathway (AID 743212; calls by dose curve). The method in brief: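 A PPARd-bla HEK293H line with beta-lactamase under an Upstream Activator Sequence is treated with compounds at 37 C. Substrate loading for 2 h at room temperature precedes the fluorescence measurement.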
Chain of Peroxisome proliferator-activated receptor delta (Homo sapiens) (Q03181 whole entry, looked up): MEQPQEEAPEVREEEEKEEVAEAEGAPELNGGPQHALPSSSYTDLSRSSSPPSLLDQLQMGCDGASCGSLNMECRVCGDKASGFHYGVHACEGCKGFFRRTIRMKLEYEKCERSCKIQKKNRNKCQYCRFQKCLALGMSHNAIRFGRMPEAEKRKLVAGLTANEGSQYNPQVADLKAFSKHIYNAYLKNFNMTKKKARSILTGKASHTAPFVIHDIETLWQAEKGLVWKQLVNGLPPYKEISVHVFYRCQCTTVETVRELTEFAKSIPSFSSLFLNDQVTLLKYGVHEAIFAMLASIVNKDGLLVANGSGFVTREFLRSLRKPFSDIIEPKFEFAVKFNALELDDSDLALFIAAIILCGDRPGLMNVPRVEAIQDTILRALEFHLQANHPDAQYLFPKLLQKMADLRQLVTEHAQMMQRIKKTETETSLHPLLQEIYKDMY

Experiment [7] can be described thus: qHTS assay to identify small molecule antagonists of the peroxisome proliferator-activated receptor delta (PPARd) signaling pathway - cell viability counter screen (AID 743213). Note: nearly all actives have a fitted effect of over 50% in size. Note: potency is the fitted concentration of half-maximal effect. In short, it runs like this:
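PPARd-bla HEK293H cells (3000/well) got compound plus 300 nM L165041 agonist for 17 h at 37 C. Viability in the same wells came from CellTiter-Glo luminescence after 30 min at room temperature.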

Experiment [8] has as its target Peroxisome proliferator-activated receptor delta (Homo sapiens) (UniProt Q03181). Put plainly: qHTS assay to identify small molecule antagonists of the peroxisome proliferator-activated receptor delta (PPARd) signaling pathway (AID 743215; active = well fitted inhibition curve with a large enough effect in the signal ratio in the repeat runs, not every such curve was filed as active; the % refers to the signal ratio;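 note: cells stimulated with agonist L165041 at 300 nM final during compound exposure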; note: potency is the fitted concentration of half-maximal effect). In short, it runs like this:
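Antagonist-mode beta-lactamase reporter screen: HEK293H cells with UAS-bla under PPARd control, stimulated by 300 nM L165041 (final) alongside test compound for 17 h at 37 C, then FRET fluorescence after 2 h substrate incubation.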

Experiment [9] has as its target Bile acid receptor (Homo sapiens) (UniProt Q96RI1). Kind of experiment: qHTS assay to identify small molecule antagonists of the farnesoid-X-receptor (FXR) signaling pathway (AID 743217; active = well fitted inhibition curve with a large enough effect in the signal ratio in the repeat runs, not every such curve was filed as active; the % refers to the signal ratio). In short, it runs like this:
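Beta-lactamase reporter under UAS control in HEK 293T cells; compound exposure 16 h at 37 °C in the presence of chenodeoxycholic acid (50 uM final); signal from B/G FRET substrate after 2 h at room temperature.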

The target is the same in experiment [10]. Kind of experiment: qHTS assay to identify small molecule agonists of the farnesoid-X-receptor (FXR) signaling pathway (AID 743220; active = well fitted activation curve with a large enough effect in the signal ratio in the repeat runs, not every such curve was filed as active; the % refers to the signal ratio). In short, it runs like this: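 Beta-lactamase reporter under UAS control in GeneBLAzer FXR HEK 293T cells (5000/well) measured with LiveBLAzer FRET substrate after 2 h at room temperature. Compound exposure lasted 16 h at 37C.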

The target of experiment [11] is Vitamin D3 receptor (Homo sapiens) (UniProt P11473). Put plainly: qHTS assay to identify small molecule agonists of the vitamin D receptor (VDR) signaling pathway (AID 743222; calls by dose curve). In short, it runs like this: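 Agonist activity measured in VDR-bla reporter cells. Exposure 16 h, 37C, 5% CO2; detection by B/G FRET substrate, 2 h RT.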
Chain of Vitamin D3 receptor (Homo sapiens) (P11473 whole entry, looked up): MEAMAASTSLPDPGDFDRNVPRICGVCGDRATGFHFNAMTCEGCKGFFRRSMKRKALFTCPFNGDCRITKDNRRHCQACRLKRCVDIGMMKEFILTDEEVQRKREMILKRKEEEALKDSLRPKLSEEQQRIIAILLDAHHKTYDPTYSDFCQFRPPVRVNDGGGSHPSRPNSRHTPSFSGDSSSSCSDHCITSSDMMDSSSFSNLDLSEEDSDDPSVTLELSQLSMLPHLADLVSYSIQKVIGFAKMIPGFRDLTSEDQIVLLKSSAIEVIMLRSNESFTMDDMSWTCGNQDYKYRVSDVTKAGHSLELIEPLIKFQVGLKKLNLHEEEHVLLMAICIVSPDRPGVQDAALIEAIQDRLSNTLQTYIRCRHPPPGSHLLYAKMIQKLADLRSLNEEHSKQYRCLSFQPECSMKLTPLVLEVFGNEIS
Experiment [12] is described as follows: qHTS assay to identify small molecule agonists of the farnesoid-X-receptor (FXR) signaling pathway - cell viability counter screen (AID 743218). Note: nearly all actives have a fitted effect of over 45% in size. Note: potency is the fitted concentration of half-maximal effect. In short, it runs like this: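 In GeneBLAzer FXR-UAS-bla HEK 293T cells, compounds act for 16 h at 37 C. Cell viability is then scored in the reporter wells by CellTiter-Glo, 30 min at RT, luminescence.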
For experiment [13], the target named is Peroxisome proliferator-activated receptor gamma (Homo sapiens) (UniProt P37231). Kind of experiment: qHTS assay to identify small molecule antagonists of the peroxisome proliferator-activated receptor gamma (PPARg) signaling pathway (AID 743191; calls by dose curve; note: nearly all actives have a fitted effect of over 30% in size; note: potency is the fitted concentration of half-maximal effect). In short, it runs like this:
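GeneBLAzer PPARg UAS-bla HEK293H cells carrying a UAS-driven beta-lactamase reporter were plated at 3000 cells/well, preincubated 5 h at 37C, then given compound for 17 h at 37C; LiveBLAzer B/G FRET substrate was read after 1 h at room temperature.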

Experiment [14] is described as follows: qHTS assay to identify small molecule antagonists of the peroxisome proliferator-activated receptor gamma (PPARg) signaling pathway - cell viability counter screen (AID 743194). Note: nearly all actives have a fitted effect of over 55% in size. The method in brief: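 PPARg-UAS-bla HEK293H cells were plated, rested 5 h at 37 C, then treated with compounds plus rosiglitazone (50 nM final) for 17 h at 37 C; viability was then read by CellTiter-Glo luminescence after 30 min at room temperature.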

Experiment [15] is described as follows: qHTS assay for small molecule agonists of the antioxidant response element (ARE) signaling pathway (AID 743202; active = well fitted activation curve with a large enough effect in the signal ratio in the repeat runs, not every such curve was filed as active; the % refers to the signal ratio; note: potency is the fitted concentration of half-maximal effect). The method in brief:
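Compounds delivered in DMSO to ARE-bla HepG2 cells (2,000 cells/well, pre-incubated 5 h) and left 16 h at 37 C. LiveBLAzer B/G FRET substrate then added for 2 h at RT before fluorescence reading.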

A short description of experiment [16]: qHTS assay to identify small molecule antagonists of the farnesoid-X-receptor (FXR) signaling pathway - cell viability counter screen (AID 743221; active = well fitted cell-killing curve with a large enough effect in the repeat runs, not every such curve was filed as active; note: nearly all actives have a fitted effect of over 50% in size; note: potency is the fitted concentration of half-maximal effect). In short, it runs like this: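 Compound effects on cell number were measured as CellTiter-Glo luminescence in HEK 293T cells expressing FXR-UAS-bla, after 16 h at 37 C with 50 uM CDCA (final).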
The target in experiment [17] is Vitamin D3 receptor (Homo sapiens) (UniProt P11473). Kind of experiment: qHTS assay to identify small molecule antagonists of the vitamin D receptor (VDR) signaling pathway (AID 743223; active = well fitted inhibition curve with a large enough effect in the signal ratio in the repeat runs, not every such curve was filed as active; the % refers to the signal ratio). In short, it runs like this: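 Beta-lactamase activity in VDR-bla cells is measured by FRET substrate fluorescence (2 h, room temperature) after cells spend 16 h at 37C with test compound and 3 nM final 1alpha,25-dihydroxyvitamin D3.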

Experiment [18] in a line: qHTS assay for small molecule activators of the heat shock response signaling pathway - cell viability counter screen (AID 743209). Note: nearly all actives have a fitted effect of over 50% in size. The method in brief: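 Quantitative HTS format, Tox21 10K library. HeLa cells carrying an HSE-driven beta-lactamase reporter were treated 5 h at 37 C, then assessed for viability by CellTiter-Glo luminescence.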
Experiment [19] concerns the target Peroxisome proliferator-activated receptor gamma (Homo sapiens) (UniProt P37231). Kind of experiment: qHTS assay to identify small molecule agonists of the peroxisome proliferator-activated receptor gamma (PPARg) signaling pathway (AID 743094; active = well fitted activation curve with a large enough effect in the signal ratio in the repeat runs, not every such curve was filed as active; the % refers to the signal ratio). The method in brief: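 Stably transfected HEK293H cells (GeneBLAzer PPARg UAS-bla) were incubated with test substances for 17 h at 37C after a 5 h pre-incubation; beta-lactamase activity was then detected by FRET substrate fluorescence.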

Chain of Peroxisome proliferator-activated receptor gamma (Homo sapiens) (P37231 whole entry, looked up): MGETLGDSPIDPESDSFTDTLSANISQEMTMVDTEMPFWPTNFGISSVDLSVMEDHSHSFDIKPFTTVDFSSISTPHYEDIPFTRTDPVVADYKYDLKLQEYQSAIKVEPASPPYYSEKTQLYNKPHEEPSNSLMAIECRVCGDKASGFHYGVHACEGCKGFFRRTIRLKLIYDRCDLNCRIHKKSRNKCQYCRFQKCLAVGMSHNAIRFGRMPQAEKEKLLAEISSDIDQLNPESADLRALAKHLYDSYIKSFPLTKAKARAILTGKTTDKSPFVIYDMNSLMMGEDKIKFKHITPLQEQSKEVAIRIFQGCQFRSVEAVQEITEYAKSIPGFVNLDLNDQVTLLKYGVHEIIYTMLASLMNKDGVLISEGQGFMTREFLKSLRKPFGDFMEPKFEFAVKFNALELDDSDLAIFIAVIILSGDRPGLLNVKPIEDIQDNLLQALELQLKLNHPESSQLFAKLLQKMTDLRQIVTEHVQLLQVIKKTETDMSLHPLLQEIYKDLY
Chain of Aryl hydrocarbon receptor (Homo sapiens) (P35869 whole entry, looked up): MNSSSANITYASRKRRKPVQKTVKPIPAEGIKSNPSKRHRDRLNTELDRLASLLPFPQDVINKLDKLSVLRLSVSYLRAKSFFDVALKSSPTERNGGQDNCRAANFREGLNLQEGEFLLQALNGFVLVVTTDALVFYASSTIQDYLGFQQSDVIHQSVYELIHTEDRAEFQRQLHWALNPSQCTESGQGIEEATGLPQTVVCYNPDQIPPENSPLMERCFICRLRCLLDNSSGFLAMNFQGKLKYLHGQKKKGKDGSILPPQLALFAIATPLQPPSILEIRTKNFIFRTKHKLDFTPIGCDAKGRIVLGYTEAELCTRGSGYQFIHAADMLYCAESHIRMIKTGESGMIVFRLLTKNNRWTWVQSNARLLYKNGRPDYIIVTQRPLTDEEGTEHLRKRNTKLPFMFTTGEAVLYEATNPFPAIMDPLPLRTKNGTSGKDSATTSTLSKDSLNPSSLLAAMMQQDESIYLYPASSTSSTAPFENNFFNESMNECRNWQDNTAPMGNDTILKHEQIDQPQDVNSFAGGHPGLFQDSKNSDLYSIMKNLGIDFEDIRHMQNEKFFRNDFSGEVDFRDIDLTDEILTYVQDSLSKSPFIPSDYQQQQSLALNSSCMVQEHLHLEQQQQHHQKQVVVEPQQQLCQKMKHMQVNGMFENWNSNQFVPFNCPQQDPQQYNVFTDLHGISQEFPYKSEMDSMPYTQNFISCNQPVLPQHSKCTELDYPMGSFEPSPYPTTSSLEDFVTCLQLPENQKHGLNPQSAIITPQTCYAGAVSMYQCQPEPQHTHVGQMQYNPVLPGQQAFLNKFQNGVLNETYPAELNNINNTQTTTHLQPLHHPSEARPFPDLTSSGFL
Chain of Bile acid receptor (Homo sapiens) (Q96RI1 whole entry, looked up): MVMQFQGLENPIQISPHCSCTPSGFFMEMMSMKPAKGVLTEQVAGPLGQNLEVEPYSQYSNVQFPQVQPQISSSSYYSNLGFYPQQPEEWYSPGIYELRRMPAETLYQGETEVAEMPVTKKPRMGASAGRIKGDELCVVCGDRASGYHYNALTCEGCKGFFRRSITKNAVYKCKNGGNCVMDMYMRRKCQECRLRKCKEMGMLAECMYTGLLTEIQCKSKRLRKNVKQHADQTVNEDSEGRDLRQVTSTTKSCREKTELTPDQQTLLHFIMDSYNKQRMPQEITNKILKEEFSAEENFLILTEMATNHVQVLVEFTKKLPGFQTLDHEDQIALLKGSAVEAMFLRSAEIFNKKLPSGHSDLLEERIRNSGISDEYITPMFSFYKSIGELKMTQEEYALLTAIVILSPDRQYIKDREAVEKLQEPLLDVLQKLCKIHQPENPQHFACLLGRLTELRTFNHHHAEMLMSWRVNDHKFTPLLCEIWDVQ

Take `CCN(CC)C(=O)c1cc(S(=O)(=O)Cc2ccccc2)c(N2CCC(c3ccccc3)CC2)cc1N(CC)CCN(C)C`: the Potency entry in experiment [1], in [4], in experiment [6], in experiment [9], in [10] and in experiment [11] was “inactive” throughout. The Potency is 23.7 µM (active) in experiment [2]; 21.4 µM (active) in experiment [3]; 21.6 µM (active) in experiment [5]; 6.84 µM (active) in experiment [7]; 17.2 µM (active) in experiment [8].

Turning to `OCCN1CCN(CCCN2c3ccccc3Sc3ccc(C(F)(F)F)cc32)CC1`, the Potency result in [1], in [4], in experiment [6], in experiment [9], in experiment [10] and in experiment [11] was “inactive” each time. Also, the Potency in experiment [3] is 29.8 µM (active); in [5] it was 26.6 µM (active); in experiment [7], 11.9 µM (active); in experiment [12] it was 29.8 µM (active).

As for `Cc1c(N)cccc1C(F)(F)F`, the Potency entry in experiment [13], in experiment [14], in [15], in experiment [3], in experiment [4] and in experiment [6] was “inactive” throughout. Further, the Potency result in [8], in experiment [12], in experiment [16], in experiment [11] and in [17] was “inactive” in each case.

For `COc1ccc2c(c1)c(CC(=O)OC/C=C(\C)CC/C=C(\C)CCC=C(C)C)c(C)n2C(=O)c1ccc(Cl)cc1`, the Potency result in experiment [14], in experiment [3], in experiment [7], in experiment [12], in [10] and in experiment [16] was “inactive” in each case. Further, the Potency result in [17] is “inactive”.

For `CN1CCC[C@@H]1CCO[C@](C)(c1ccccc1)c1ccc(Cl)cc1`, the Potency entry in [1], in experiment [18], in experiment [4] and in experiment [10] was “inactive” throughout. Besides, the Potency is 29.8 µM (active) in experiment [3], 29.8 µM (active) in experiment [5], 26.6 µM (active) in experiment [7] and 29.8 µM (active) in [16].

As for `Nc1ccc(NCCO)c([N+](=O)[O-])c1`, the Potency in experiment [1] is 15.4 µM (active). The Potency entry in experiment [19], in experiment [13], in experiment [14], in experiment [3], in experiment [18] and in experiment [4] was “inactive” throughout. The Potency entry in experiment [5], in experiment [6], in experiment [7], in experiment [8], in experiment [12] and in [16] was “inactive” in each case.

Take `COc1cccc(OC)c1C(=O)O`: the Potency result in experiment [2], in experiment [15], in [3], in experiment [18], in experiment [5] and in [12] was “inactive” each time. Further, the Potency result in experiment [16] and in [11] was “inactive” in each case.

For `CCCc1ccc(OCC(=O)N2CCN(C(=O)COc3ccc(CCC)cc3OC)CC2)c(OC)c1`, the Potency in experiment [15] is 29.8 µM (active). Besides, the Potency result in [3], in [18], in [4], in experiment [5], in experiment [7] and in experiment [12] was “inactive” in each case. Also, the Potency entry in experiment [10], in experiment [16], in experiment [11] and in experiment [17] was “inactive” throughout.

`CCOC(=O)c1ccc(C2CCC(NC[C@H](O)COc3ccc(O)c(NS(C)(=O)=O)c3)CC2)cc1` (stereo not given in full): the Potency entry in [1], in experiment [13], in [18], in experiment [4], in [6] and in [10] was “inactive” throughout. The Potency in [3] was 50.2 µM (active); in [5] it was 35.9 µM (active); in experiment [12], 35.9 µM (active).

Regarding `CN(C)C(=O)COC(=O)Cc1ccc(OC(=O)c2ccc(N=C(N)N)cc2)cc1`, the Potency result in [2], in experiment [14], in [15], in [3], in experiment [18] and in experiment [4] was “inactive” throughout. Further, the Potency entry in experiment [7], in experiment [9], in [12], in [10] and in [16] was “inactive” throughout.

On to `CC(C)=CCC1=C(O)c2ccccc2C(=O)C1=O`, for which the Potency in experiment [1] was 54.2 µM (active); in [13] it was 0.772 µM (active). Further, the Potency entry in experiment [14], in experiment [3], in experiment [18], in experiment [4], in experiment [5] and in experiment [6] was “inactive” throughout. The Potency result in experiment [12], in experiment [11] and in experiment [17] was “inactive” in each case.
